Assay [1] is described as follows: inhibitors of TNFa-induced NFkB p65 translocation, primary screen, imaging, HUVEC, MLSMR starter and 10KST1 sets (AID 438;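 active = inhibition above 20% together with a positive visual image hit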;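 note: compound added about 3h40 before a 20 min TNFalpha stimulation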;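 for inhibition: signal is the nuclear over cytoplasmic p65 intensity ratio per well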). Conditions: HUVEC TNFa-induced p65 nuclear translocation; cell count: measured here: nuclei count (cytotoxicity indicator), at 2.08 µM; inhibition: at 2 µM, stronger effect = higher value, 0% TNFa-plus-vehicle, 100% no-TNFa wells.
The nature of assay [2]: reduction of polyQ htt aggregates in cells – imaging, exon1htt(103Q)mCFP cells, high-content imaging, primary screen (AID 483;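 active = visual image review flags a hit and inhibition of aggregation exceeds 20%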;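 note: compound exposure lasted 3 days before fixation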;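 for nuclei count: percent of the per-plate median nuclei count of sample wells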). Conditions: exon1htt(103Q)mCFP cell line, aggregate imaging, at 2 µM; inhibition of aggregation: stronger effect = higher value; nuclei count: measured here: cell count, toxicity.
Assay [3] can be described thus: endothelial E-selectin expression blockers – imaging, HUVEC, immunofluorescence, MLSMR starter and 10KST1 sets, primary screen (AID 487;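 active = visually confirmed hit in the image check and inhibition above 20%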;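 for inhibition: signal is fraction of cell area covered by stained E-selectin grains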;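 for nuclei count: 100% = median nuclei count of all wells on the same plate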). As to conditions: HUVEC TNFalpha-induced E-selectin immunofluorescence imaging, at 2 µM; inhibition: stronger effect = higher value; nuclei count: measured here: cell number, toxicity.
For assay [4], the target named is Voltage-gated potassium channel subunit beta-2 (Rattus norvegicus) (UniProt P62483). The assay can be described thus: inhibitors of rat Kvbeta2 reductase activity – biochemical, NADPH fluorescence, primary screen (AID 622).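 Note: slope of raw intensity against log time taken from 70 to 1610 s.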 Conditions: recombinant KvBeta, 4-cyanobenzaldehyde reduction, at 10 µM, stronger effect = higher value.
Assay [5] has the same target. The experiment in a line: enhancers of rat Kvbeta2 NADPH turnover – biochemical, NADPH fluorescence, primary screen (AID 623;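 active = NADPH fluorescence slope more negative than the mean of all samples by about 3 SD, 99.7% confidence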;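 note: fluorescence intensity change per second fitted from 20 to 320 s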). As to conditions: Recombinant KvBeta, NADPH fluorescence decrease slope, 10 min; at 10 µM; stronger effect = lower value.
Assay [6] deals with Alpha-2C adrenergic receptor (Homo sapiens) (UniProt P18825). The experiment in a line: compounds altering alpha2C-coupled GIRK flux – cell-based, HEK293 alpha2C/GIRK1/2, thallium flux, primary screen (AID 624;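 active = fluorescence slope after compound addition differing from the mean of all screened samples at 99.7% confidence, in either direction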;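 note: slope of fluorescence ratio to pre-addition baseline per second over 15 to 24 s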). Conditions: thallium flux BTC fluorescence, at 10 µM, actives lie on both sides.
A short description of assay [7]: blockers of RIG-like receptor reporter activation – cell-based, Sendai virus stimulus, luciferase, 10K MLSCN set, TLR/RLR signaling modifier project, primary screen (AID 602276;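 active = inhibition at or above 50% at 10 µM; inactive = inhibition below 50%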;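 note: firefly luciferase from ISG56 promoter only with Renilla not read in this screen; 0% = Sendai virus plus DMSO and 100% = medium plus DMSO without virus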). Conditions: HEK293 RL24 IRF3 luciferase reporter, at 10 µM, stronger effect = higher value. (A reporter such as luciferase makes a cellular process visible.)
Assay [8] is described as follows: TLR3 IRF3 reporter activation blockers – cell-based, poly I:C stimulus, luciferase, 10K MLSCN set, primary screen (AID 602277;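 active = inhibition of the reporter signal at or above 50%; inactive = inhibition below 50%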). Conditions: HEK293-TLR3 RL24 IRF3 luciferase reporter, at 10 µM, stronger effect = higher value.

Activity calls are given as the source filed them.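 Rule for the calls, unless noted: active = fluorescence slope higher than the sample average by over 3 SD (cut at about -0.22 in these data, passing the limit was not always enough); inactive = the rest.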

Chain of Voltage-gated potassium channel subunit beta-2 (Rattus norvegicus) (P62483 whole entry, looked up): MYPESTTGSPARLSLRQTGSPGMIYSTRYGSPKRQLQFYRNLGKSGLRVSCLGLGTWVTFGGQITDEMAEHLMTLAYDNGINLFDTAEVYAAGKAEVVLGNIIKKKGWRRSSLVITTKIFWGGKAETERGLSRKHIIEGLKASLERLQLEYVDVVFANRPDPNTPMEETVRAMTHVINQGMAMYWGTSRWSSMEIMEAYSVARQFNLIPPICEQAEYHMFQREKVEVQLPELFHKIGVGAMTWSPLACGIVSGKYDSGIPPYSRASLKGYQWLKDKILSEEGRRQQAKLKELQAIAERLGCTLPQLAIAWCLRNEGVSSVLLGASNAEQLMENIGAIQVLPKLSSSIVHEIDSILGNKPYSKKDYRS
Chain of Alpha-2C adrenergic receptor (Homo sapiens) (P18825 whole entry, looked up): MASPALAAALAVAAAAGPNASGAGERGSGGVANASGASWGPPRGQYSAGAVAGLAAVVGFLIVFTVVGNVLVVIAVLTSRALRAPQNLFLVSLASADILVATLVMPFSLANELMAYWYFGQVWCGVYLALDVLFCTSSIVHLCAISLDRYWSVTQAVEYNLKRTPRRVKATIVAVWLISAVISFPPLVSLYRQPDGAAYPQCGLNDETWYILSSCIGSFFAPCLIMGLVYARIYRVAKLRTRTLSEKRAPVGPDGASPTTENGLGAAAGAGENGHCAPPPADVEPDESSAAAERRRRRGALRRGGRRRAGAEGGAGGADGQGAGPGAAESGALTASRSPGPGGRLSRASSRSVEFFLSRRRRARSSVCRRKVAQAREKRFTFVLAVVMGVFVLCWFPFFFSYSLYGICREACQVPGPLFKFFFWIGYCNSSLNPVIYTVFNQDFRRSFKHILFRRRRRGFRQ

What is called inhibition is the drop in the measured response relative to a control, in per cent. Consider `COc1cc(C(Nc2ccc3c(c2)OCO3)C(=O)NC2CCCCC2)cc(OC)c1OC` (centres undefined), for which the cell count in assay [1] was determined as 835. For the same molecule, the inhibition in assay [1] was -10.7% (inactive); in assay [3], -35.2% (inactive); in assay [7] it was 14.6% (inactive); in assay [8] it was 28.3% (inactive). Moreover, in assay [2], the inhibition of aggregation was 12.3% (inactive). Moreover, the nuclei count in assay [2] was 88.5%; in assay [3], 121%. Further, in assay [4], the fluorescence slope was -0.63 (inactive). For the same molecule, the NADPH fluorescence slope in assay [5] is -3e-05 (inactive). The slope in assay [6] is 0.00532 (inactive).

Regarding `CCOC(=O)c1ccc(-n2c(C)nc3c(cnn3-c3ccccc3C)c2=O)cc1`, the cell count in assay [1] was determined as 654. In addition, the inhibition is 6.9% (inactive) in assay [1], 11.9% (inactive) in assay [3], -2.92% (inactive) in assay [7] and 3.65% (inactive) in assay [8]. In addition, in assay [2], the inhibition of aggregation was -46.9% (inactive). In addition, the nuclei count in assay [2] was found to be 102%; in assay [3] it was 108%. Also, in assay [4], the fluorescence slope was -0.543 (inactive). Also, in assay [5], the NADPH fluorescence slope was -6.1e-06 (inactive). The slope in assay [6] is 0.00553 (inactive).

Regarding `O=C(NCCCn1ccnc1)c1csc2ccccc12`, the cell count in assay [1] is 337. Also, the inhibition in assay [1] was 4.7% (inactive); in assay [3], -7.7% (inactive); in assay [7], 10.2% (inactive); in assay [8], 27.4% (inactive). In assay [2], the inhibition of aggregation was -23.2% (inactive). Moreover, the nuclei count in assay [2] was 99.4%; in assay [3], 113%. Besides, the fluorescence slope in assay [4] is -0.414 (inactive). The NADPH fluorescence slope in assay [5] is -3.7e-05 (inactive). Besides, the slope in assay [6] is 0.00227 (inactive).

As for `CC(=O)Nc1ccc(NC(=O)C(C)Oc2ccccc2F)cc1` (centres undefined), the cell count in assay [1] came to 321. The inhibition in assay [1] is 3.9% (inactive); in assay [3] it was 4.3% (inactive); in assay [7], 9.2% (inactive); in assay [8] it was 12.4% (inactive). For the same molecule, the inhibition of aggregation in assay [2] was 9.4% (inactive). For the same molecule, the nuclei count in assay [2] is 104%; in assay [3], 112%. Moreover, in assay [4], the fluorescence slope is -0.65 (inactive). The NADPH fluorescence slope in assay [5] was 1.9e-05 (inactive). Further, the slope in assay [6] is 0.00945 (inactive).

For the molecule `O=C(NC1CCCCCC1)C1CCCN(S(=O)(=O)c2cccs2)C1` (centres undefined), the cell count in assay [1] turned out to be 714. For the same molecule, the inhibition in assay [1] is -6.2% (inactive); in assay [3], -27.6% (inactive); in assay [7], -10.9% (inactive); in assay [8], 2.4% (inactive). Also, in assay [2], the inhibition of aggregation is -1% (inactive). Also, the nuclei count in assay [2] is 109%; in assay [3], 108%. The fluorescence slope in assay [4] is -0.428 (inactive). Moreover, the NADPH fluorescence slope in assay [5] is -6.4e-05 (inactive). The slope in assay [6] was 0.00338 (inactive).

Take `CC(C)=CCC(C)(C)C1OCCN1C(=O)c1ccccc1` (centres undefined): the cell count in assay [1] was 450. Also, the inhibition in assay [1] was 1.5% (inactive); in assay [3] it was 10.2% (inactive); in assay [7], 8.82% (inactive); in assay [8] it was 12.9% (inactive). Besides, the inhibition of aggregation in assay [2] was 1.2% (inactive). For the same molecule, the nuclei count in assay [2] worked out at 116%; in assay [3] it was 106%. Besides, in assay [4], the fluorescence slope is -0.444 (inactive). Besides, the NADPH fluorescence slope in assay [5] is 2e-05 (inactive). In assay [6], the slope is 0.00511 (inactive).

Consider `CCOC(=O)C1CCN(c2c(NC3CCCCCCC3)c(=O)c2=O)CC1`, for which the cell count in assay [1] was 897. The inhibition in assay [1] is 2.8% (inactive); in assay [3], -53.1% (inactive); in assay [7], 9.6% (inactive); in assay [8] it was 32.7% (inactive). Further, in assay [2], the inhibition of aggregation was -6.4% (inactive). For the same molecule, the nuclei count in assay [2] was 103%; in assay [3], 118%. The fluorescence slope in assay [4] is -0.575 (inactive). In addition, the NADPH fluorescence slope in assay [5] was -4.2e-05 (inactive). The slope in assay [6] was 0.00631 (inactive).

With `O=C(c1cccs1)N(Cc1ccco1)Cc1cc2ccccc2[nH]c1=O`, the cell count in assay [1] came out at 420. The inhibition in assay [1] was 6.2% (inactive); in assay [3], -40% (inactive); in assay [7] it was -11% (inactive); in assay [8] it was -8.09% (inactive). Further, the inhibition of aggregation in assay [2] is -7.1% (inactive). Moreover, the nuclei count worked out at 107% in assay [2] and 84.3% in assay [3]. Besides, the fluorescence slope in assay [4] was -0.343 (inactive). For the same molecule, the NADPH fluorescence slope in assay [5] is -3.2e-05 (inactive). Also, the slope in assay [6] is 0.00483 (inactive).

Turning to `CC(=O)N1CCc2c(sc(NC(=O)c3ccc(S(=O)(=O)N(C)C)cc3)c2C#N)C1`, the cell count in assay [1] turned out to be 660. Also, the inhibition in assay [1] is -0.8% (inactive); in assay [3], 7.9% (inactive); in assay [7], -4.77% (inactive); in assay [8] it was 22.6% (inactive). Besides, the inhibition of aggregation in assay [2] is 18.5% (inactive). For the same molecule, the nuclei count in assay [2] came out at 87.4%; in assay [3], 93%. Also, the fluorescence slope in assay [4] was -0.52 (inactive). Further, in assay [5], the NADPH fluorescence slope is -3.5e-05 (inactive). For the same molecule, the slope in assay [6] was 0.0064 (inactive).

Regarding `CCOC(OCC)P(=O)(C(C)C)C(C)C`, the cell count in assay [1] turned out to be 491. Further, the inhibition in assay [1] is 6% (inactive); in assay [3], -53.6% (inactive); in assay [7] it was 17.5% (inactive); in assay [8], 17.3% (inactive). In addition, in assay [2], the inhibition of aggregation is -0.1% (inactive). The values for the nuclei count in assay [2] and in assay [3] were 93.4% and 134%, respectively. Besides, the fluorescence slope in assay [4] was -0.443 (inactive). For the same molecule, the NADPH fluorescence slope in assay [5] was 4e-05 (inactive). Moreover, the slope in assay [6] was 0.00549 (inactive).

Turning to `O=C(COC(=O)c1cc(S(=O)(=O)N2CCOCC2)cs1)c1ccccc1`, the cell count in assay [1] was 692. Further, the inhibition in assay [1] was -5.5% (inactive); in assay [3], -88.5% (inactive); in assay [7], 11.5% (inactive); in assay [8], 29.5% (inactive). For the same molecule, the inhibition of aggregation in assay [2] is -9.6% (inactive). Further, the nuclei count was determined as 103% in assay [2] and 114% in assay [3]. The fluorescence slope in assay [4] is -0.485 (inactive). Besides, the NADPH fluorescence slope in assay [5] was -5.8e-05 (inactive). Also, in assay [6], the slope is 0.00656 (inactive).

Regarding `CCC(OC(=O)c1cccs1)C(=O)NCc1ccco1` (centres undefined), in assay [1], the cell count came out at 404. Further, the inhibition is 5.2% (inactive) in assay [1], -72.5% (inactive) in assay [3], 16.1% (inactive) in assay [7] and 25% (inactive) in assay [8]. The inhibition of aggregation in assay [2] was 10.4% (inactive). Further, the nuclei count worked out at 90.1% in assay [2] and 118% in assay [3]. Besides, the fluorescence slope in assay [4] is -0.44 (inactive). Besides, the NADPH fluorescence slope in assay [5] is -0.000112 (inactive). Also, the slope in assay [6] is 0.00455 (inactive).

Consider `O=C(CN(CC1CCCO1)C(=O)CCC(=O)Nc1ccccn1)NCC1CCCO1` (centres undefined), for which the cell count in assay [1] came to 634. For the same molecule, the inhibition in assay [1] was -1.6% (inactive); in assay [3], -8.5% (inactive); in assay [7] it was 13.4% (inactive); in assay [8], 15.3% (inactive). The inhibition of aggregation in assay [2] was -13.7% (inactive). For the same molecule, the nuclei count in assay [2] and in assay [3] was 122% each time. Besides, the fluorescence slope in assay [4] is -0.421 (inactive). Further, the NADPH fluorescence slope in assay [5] is -3e-05 (inactive). For the same molecule, the slope in assay [6] is 0.00568 (inactive).

In the case of `CCn1c(SCC(=O)Nc2ccc3c(c2)OCO3)nc2c(c1=O)SC(C)C2` (centres undefined), in assay [1], the cell count amounted to 496. Besides, the inhibition is 9.6% (inactive) in assay [1], 15.4% (inactive) in assay [3], -0.539% (inactive) in assay [7] and 16.9% (inactive) in assay [8]. Moreover, the inhibition of aggregation in assay [2] is 4% (inactive). The values for the nuclei count in assay [2] and in assay [3] were 111% and 95.3%, respectively. Also, the fluorescence slope in assay [4] was -0.561 (inactive). Also, in assay [5], the NADPH fluorescence slope is -5e-05 (inactive). In addition, the slope in assay [6] was 0.00661 (inactive).

For the origin of these results see PubChem BioAssay.
